Results on seven compounds are retold here after ChEMBL document CHEMBL2218924, “A broad activity screen in support of a chemogenomic map for kinase signalling research and drug discovery” (Biochem J, 2013).

The target in assay [1] is T1, CDK3/cyclin E (Homo sapiens) (UniProt P24864+O96020+Q00526). The conditions noted are these: at 1 µM.
Assay [2] addresses T1, CDK3/cyclin E (Homo sapiens). The conditions noted are these: at 10 µM.
The target in assay [3] is T2, Cyclin-dependent kinase 5/CDK5 activator 1 (Homo sapiens) (UniProt Q00535+Q15078). As to conditions: at 1 µM.
The target of assay [4] is T2, Cyclin-dependent kinase 5/CDK5 activator 1 (Homo sapiens). As to conditions: at 10 µM.
Assay [5] shares this target. As to conditions: at 1 µM. This is another data set of the same source.
Assay [6] shares this target. As to conditions: at 10 µM. This is another data set of the same source.
The target of assay [7] is T3, CDK6/cyclin D3 (Homo sapiens) (UniProt P30281+Q00534). As to conditions: at 1 µM.
In assay [8] the target is T3, CDK6/cyclin D3 (Homo sapiens). The conditions noted are these: at 10 µM.
The target in assay [9] is T4, Cyclin-dependent kinase 7/ cyclin H (Homo sapiens) (UniProt P51946+P50613). As to conditions: at 1 µM.
Assay [10] deals with T4, Cyclin-dependent kinase 7/ cyclin H (Homo sapiens). As to conditions: at 10 µM.
For assay [11], the target named is T5, CDK9/cyclin T1 (Homo sapiens) (UniProt O60563+P50750). As to conditions: at 1 µM.
The target of assay [12] is T5, CDK9/cyclin T1 (Homo sapiens). As to conditions: at 10 µM.
Assay [13] concerns the target T6, Serine/threonine-protein kinase Chk1 (Homo sapiens) (UniProt O14757).
T6 sequence (whole entry): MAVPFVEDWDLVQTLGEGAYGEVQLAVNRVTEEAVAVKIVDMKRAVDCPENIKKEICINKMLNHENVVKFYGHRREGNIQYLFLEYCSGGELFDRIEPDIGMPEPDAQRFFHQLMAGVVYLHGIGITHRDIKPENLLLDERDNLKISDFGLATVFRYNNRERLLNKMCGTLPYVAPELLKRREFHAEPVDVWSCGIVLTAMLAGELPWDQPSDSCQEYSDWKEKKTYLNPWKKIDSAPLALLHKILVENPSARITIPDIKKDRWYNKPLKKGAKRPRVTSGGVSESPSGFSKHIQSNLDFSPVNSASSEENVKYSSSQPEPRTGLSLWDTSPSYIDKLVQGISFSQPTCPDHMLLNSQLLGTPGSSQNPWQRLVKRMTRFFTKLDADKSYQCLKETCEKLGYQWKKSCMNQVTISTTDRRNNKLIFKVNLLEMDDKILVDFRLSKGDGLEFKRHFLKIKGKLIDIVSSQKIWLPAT
As to conditions: at 1 µM.

Assay [14] addresses T6, Serine/threonine-protein kinase Chk1 (Homo sapiens). As to conditions: at 10 µM.
Assay [15] deals with Serine/threonine-protein kinase Chk2 (Homo sapiens) (UniProt O96017). The conditions noted are these: at 1 µM.
Assay [16] has the same target. The conditions noted are these: at 10 µM.
Assay [17] addresses Casein kinase I isoform gamma-1 (Homo sapiens) (UniProt Q9HCP0). As to conditions: at 1 µM.
Assay [18] shares this target. As to conditions: at 10 µM.
Assay [19] addresses Casein kinase I isoform delta (Homo sapiens) (UniProt P48730). As to conditions: at 1 µM.
Assay [20] shares this target. As to conditions: at 10 µM.

Casein kinase I isoform delta (Homo sapiens), sequence (P48730 whole entry, looked up, canonical isoform): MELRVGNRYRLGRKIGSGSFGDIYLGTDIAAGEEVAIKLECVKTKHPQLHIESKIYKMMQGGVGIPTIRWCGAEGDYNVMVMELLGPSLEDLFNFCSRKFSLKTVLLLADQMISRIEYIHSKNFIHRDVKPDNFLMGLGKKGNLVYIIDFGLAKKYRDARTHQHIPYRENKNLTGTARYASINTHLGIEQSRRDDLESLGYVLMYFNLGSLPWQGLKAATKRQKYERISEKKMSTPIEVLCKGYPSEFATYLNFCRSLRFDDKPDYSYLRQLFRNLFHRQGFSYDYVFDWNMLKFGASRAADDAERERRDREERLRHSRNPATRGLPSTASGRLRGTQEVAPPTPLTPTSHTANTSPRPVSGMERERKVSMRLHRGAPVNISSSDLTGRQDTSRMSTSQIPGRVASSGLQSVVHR
Serine/threonine-protein kinase Chk2 (Homo sapiens), sequence (O96017 whole entry): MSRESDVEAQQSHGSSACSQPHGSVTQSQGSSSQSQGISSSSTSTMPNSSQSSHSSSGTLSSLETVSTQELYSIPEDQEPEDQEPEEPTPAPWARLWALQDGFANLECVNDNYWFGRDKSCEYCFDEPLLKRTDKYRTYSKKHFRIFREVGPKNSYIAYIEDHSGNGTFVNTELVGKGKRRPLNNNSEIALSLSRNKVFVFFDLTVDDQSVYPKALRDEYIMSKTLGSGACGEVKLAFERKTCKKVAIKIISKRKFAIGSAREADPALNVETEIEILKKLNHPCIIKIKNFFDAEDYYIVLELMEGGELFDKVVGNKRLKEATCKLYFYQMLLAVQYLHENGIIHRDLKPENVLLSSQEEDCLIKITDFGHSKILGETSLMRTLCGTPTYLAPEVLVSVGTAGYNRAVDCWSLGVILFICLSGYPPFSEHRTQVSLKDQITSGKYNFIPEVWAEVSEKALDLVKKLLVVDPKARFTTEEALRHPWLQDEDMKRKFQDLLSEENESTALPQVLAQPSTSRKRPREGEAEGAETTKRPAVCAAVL
T1 sequence (O96020 whole entry, looked up): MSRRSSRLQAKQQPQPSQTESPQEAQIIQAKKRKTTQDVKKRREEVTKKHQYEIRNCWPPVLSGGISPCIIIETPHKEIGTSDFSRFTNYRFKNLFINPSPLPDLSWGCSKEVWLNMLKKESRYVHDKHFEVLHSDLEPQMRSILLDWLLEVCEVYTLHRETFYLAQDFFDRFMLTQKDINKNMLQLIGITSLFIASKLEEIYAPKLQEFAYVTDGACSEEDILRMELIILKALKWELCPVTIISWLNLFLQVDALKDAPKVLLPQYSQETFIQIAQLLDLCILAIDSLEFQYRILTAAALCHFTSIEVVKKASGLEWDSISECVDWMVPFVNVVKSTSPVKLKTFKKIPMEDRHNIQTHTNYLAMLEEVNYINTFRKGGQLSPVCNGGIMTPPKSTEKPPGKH
T1 sequence (P24864 whole entry, looked up): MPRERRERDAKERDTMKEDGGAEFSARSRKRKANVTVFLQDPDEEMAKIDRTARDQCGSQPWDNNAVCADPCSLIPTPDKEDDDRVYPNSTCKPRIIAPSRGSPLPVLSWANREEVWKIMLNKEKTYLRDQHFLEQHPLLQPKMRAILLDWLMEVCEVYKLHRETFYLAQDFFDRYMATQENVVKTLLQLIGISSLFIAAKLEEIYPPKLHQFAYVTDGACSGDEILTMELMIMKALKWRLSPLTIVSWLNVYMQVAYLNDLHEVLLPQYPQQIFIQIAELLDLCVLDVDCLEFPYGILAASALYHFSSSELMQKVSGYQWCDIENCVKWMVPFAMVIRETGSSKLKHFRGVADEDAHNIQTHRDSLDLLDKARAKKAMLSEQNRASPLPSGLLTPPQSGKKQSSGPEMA
T1 sequence (Q00526 whole entry, looked up): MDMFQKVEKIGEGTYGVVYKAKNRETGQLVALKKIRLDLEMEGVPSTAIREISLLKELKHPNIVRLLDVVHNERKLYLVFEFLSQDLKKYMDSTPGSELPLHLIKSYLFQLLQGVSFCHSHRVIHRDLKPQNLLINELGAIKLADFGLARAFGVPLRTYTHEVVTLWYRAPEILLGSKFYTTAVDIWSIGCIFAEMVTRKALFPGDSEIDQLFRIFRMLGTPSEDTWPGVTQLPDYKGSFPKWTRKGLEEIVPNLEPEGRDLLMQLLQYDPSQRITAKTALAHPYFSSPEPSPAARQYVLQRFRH
Casein kinase I isoform gamma-1 (Homo sapiens), sequence (Q9HCP0 whole entry, looked up, canonical isoform): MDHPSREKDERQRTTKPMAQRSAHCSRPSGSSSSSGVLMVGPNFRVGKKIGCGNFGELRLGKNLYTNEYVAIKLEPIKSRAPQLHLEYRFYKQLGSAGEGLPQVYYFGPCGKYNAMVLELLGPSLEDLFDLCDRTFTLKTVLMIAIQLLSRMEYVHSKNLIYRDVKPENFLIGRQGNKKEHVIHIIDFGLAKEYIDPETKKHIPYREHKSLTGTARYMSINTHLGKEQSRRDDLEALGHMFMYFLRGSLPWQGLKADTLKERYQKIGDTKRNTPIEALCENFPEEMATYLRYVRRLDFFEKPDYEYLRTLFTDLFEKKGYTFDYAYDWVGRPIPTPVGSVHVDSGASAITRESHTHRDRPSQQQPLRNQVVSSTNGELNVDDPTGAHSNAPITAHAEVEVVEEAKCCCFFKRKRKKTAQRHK

Consider `c1ccc2c(-c3ccncc3)c[nH]c2c1`, for which the residual activity is 90% in assay [1]; 73% in assay [2]; 91% in assay [3]; 74% in [4]; 86% in assay [5]; 75% in assay [6]. The residual activity is 85% in assay [7]; 82% in [8]; 83% in [9]; 94% in assay [10]; 67% in [11]; 20% in assay [12]. In addition, the residual activity in assay [13] amounted to 89%; in assay [14], 80%; in assay [15], 86%; in assay [16], 100%; in [17] it was 96%; in [18], 95%. Moreover, the figures for the residual activity in assay [19] and in [20] were 85% and 81%, respectively.
For the compound `NC(=O)c1ccc2[nH]c(-c3ccc(Oc4ccc(Cl)cc4)cc3)nc2c1`, the residual activity in assay [1] was 87%; in assay [2], 80%; in [3] it was 68%; in [4], 31%; in assay [5], 83%; in assay [6], 55%. Further, the residual activity was 93% in assay [7]; 82% in [8]; 99% in assay [9]; 98% in [10]; 81% in assay [11]; 78% in [12]. Besides, the residual activity in assay [13] is 91%; in assay [14], 97%; in assay [17], 78%; in assay [18], 57%; in assay [19], 83%; in assay [20], 83%.
In the case of `CO[C@@H]1[C@H](N(C)C(=O)c2ccccc2)C[C@H]2O[C@]1(C)n1c3ccccc3c3c4c(c5c6ccccc6n2c5c31)C(=O)NC4`, the residual activity in assay [1] came to 76%; in assay [2] it was 67%; in [3] it was 57%; in assay [4] it was 40%; in assay [5], 76%; in assay [6], 54%. Also, the residual activity in assay [7] turned out to be 87%; in assay [8], 81%; in assay [10], 90%; in [11], 70%; in [12] it was 58%; in assay [13] it was 59%. The residual activity in assay [14] was found to be 65%; in assay [15], 79%; in assay [16], 54%; in [17] it was 66%; in assay [18] it was 49%; in assay [19] it was 80%. For the same compound, in [20], the residual activity came to 69%.
Turning to `N#CCCc1ccc2c(c1)-c1[nH]c3ccc([N+](=O)[O-])cc3c1CC(=O)N2`, the residual activity is 2% in assay [1]; 0% in [2]; -1% in assay [3]; 0% in assay [4]; 0% in assay [5]; 0% in assay [6]. Besides, the residual activity in assay [7] is 30%; in assay [8], 8%; in assay [11] it was 1%; in assay [12] it was 0%; in assay [13], 39%; in assay [14] it was 16%. In addition, the residual activity was found to be 4% in assay [15] and 0% in assay [16].
For the compound `CCN(CC)C(=O)c1ccc(Nc2nc(OCC3CCCCC3)c3nc[nH]c3n2)cc1`, the residual activity in assay [2] was 34%; in [3], 59%; in assay [4], 10%; in assay [5], 74%; in assay [6], 16%; in assay [7] it was 39%. Also, the residual activity came out at 5% in [8]; 67% in assay [9]; 16% in assay [10]; 46% in assay [11]; 8% in assay [12]; 57% in assay [13]. Also, the residual activity came to 10% in assay [14]; 55% in assay [15]; 12% in [16]; 42% in assay [17]; 7% in [18]; 71% in assay [19]. Moreover, in assay [20], the residual activity was determined as 34%.
With `O=C1NC(=O)/C(=C\c2ccc3nccnc3c2)S1`, the residual activity in assay [1] came to 96%; in assay [2], 68%; in [3], 96%; in assay [4] it was 64%; in assay [5], 97%; in [6], 74%. The residual activity is 91% in assay [7]; 86% in assay [8]; 89% in [9]; 80% in [10]; 60% in assay [11]; 14% in assay [12]. The residual activity in [13] came out at 85%; in assay [14], 91%; in [15], 78%; in [16], 33%; in assay [17], 92%; in assay [18], 44%. Further, the residual activity came to 88% in assay [19] and 46% in assay [20].
Turning to `Cn1cc(/C=C2\C(=O)Nc3ccc(S(N)(=O)=O)cc32)c2ccccc21`, the residual activity in assay [1] turned out to be 69%; in [2] it was 34%; in [3], 42%; in [4] it was 17%; in assay [5] it was 33%; in assay [6] it was 34%. In addition, the residual activity in assay [7] came out at 93%; in assay [8], 56%; in assay [9], 13%; in [10], 4%; in [11], 62%; in [12] it was 55%. Besides, the residual activity in assay [13] stood at 16%; in [14] it was 7%; in assay [15], 4%; in [16], 1%; in [17], 88%; in [18] it was 52%. The residual activity in assay [19] amounted to 93%; in assay [20], 59%.
